Results: PubChem BioAssay (NCATS)
Results filed as inconclusive are left out. Activity calls are given as the source filed them. Calls follow the shape of the dose curve; as a rule, active = well fitted cell-killing curve with a large enough effect; inconclusive = small, poorly fitted or top-dose-only effect, or effect the other way; inactive = flat fitted curve, though single readings scatter.

How the values were obtained:
Test in all cases: Primary qHTS to identify gynecologic anti-cancer compounds using libraries of approved drugs and bioactive compounds (AID 1345084); also: nearly all actives have a fitted effect of over 55% in size
C33A = conditions: Gynecologic cancer cell panel viability, ATPlite luminescence, 48 h; series mostly up to 57.5 µM
How it was run: (§1)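 Cell viability after 48 h drug treatment, ATPlite luminescence readout; five doses.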

CAOV3 = conditions: Gynecologic cancer cell panel viability, ATPlite luminescence, 48 h; series mostly up to 57.5 µM
How it was run: as §1

CASKI = conditions: Gynecologic cancer cell panel viability, ATPlite luminescence, 48 h; series mostly up to 57.5 µM
How it was run: as §1

Es-2 = conditions: Gynecologic cancer cell panel viability, ATPlite luminescence, 48 h; series mostly up to 57.5 µM
How it was run: as §1

HeLa = conditions: Gynecologic cancer cell panel viability, ATPlite luminescence, 48 h; series mostly up to 57.5 µM
How it was run: as §1

Hek293T = conditions: Gynecologic cancer cell panel viability, ATPlite luminescence, 48 h, control line for the selectivity index; series mostly up to 57.5 µM
How it was run: as §1

JEG-3 = conditions: Gynecologic cancer cell panel viability, ATPlite luminescence, 48 h; series mostly up to 57.5 µM
How it was run: as §1

OV90 = conditions: Gynecologic cancer cell panel viability, ATPlite luminescence, 48 h; series mostly up to 57.5 µM
How it was run: as §1

PA-1 = conditions: Gynecologic cancer cell panel viability, ATPlite luminescence, 48 h; series mostly up to 57.5 µM
How it was run: as §1

SKOV3 = conditions: Gynecologic cancer cell panel viability, ATPlite luminescence, 48 h; series mostly up to 57.5 µM
How it was run: as §1

Tov-21-G = conditions: Gynecologic cancer cell panel viability, ATPlite luminescence, 48 h; series mostly up to 57.5 µM
How it was run: as §1

Tov112D = conditions: Gynecologic cancer cell panel viability, ATPlite luminescence, 48 h; series mostly up to 57.5 µM
How it was run: as §1
% is scaled to controls: 0 for no effect and ±100 for the full control effect.

CC(=O)/C=C/C1(O)C(C)CC(O[C@@H]2O[C@H](CO)[C@@H](O)[C@H](O)[C@H]2O)CC1(C)C (stereo partly drawn)
inactive: Potency (C33A) | Potency (CAOV3) | outcome (CASKI) | Potency (Es-2) | Potency (HeLa) | Potency (Hek293T) | Potency (JEG-3) | Potency (OV90) | Potency (PA-1) | Potency (SKOV3) | Potency (Tov-21-G) | Potency (Tov112D)

O=C(CC1CC(c2ccc(F)cc2F)=NO1)N1CCOCC1 (stereo not drawn)
inactive: Potency (C33A) | Potency (CAOV3) | outcome (CASKI) | Potency (Es-2) | Potency (HeLa) | Potency (Hek293T) | Potency (JEG-3) | Potency (OV90) | Potency (PA-1) | Potency (SKOV3) | Potency (Tov-21-G) | Potency (Tov112D)

CC[C@@H](C)[C@H](N)C(=O)N1Cc2ccccc2C1
inactive: Potency (C33A) | Potency (CAOV3) | outcome (CASKI) | Potency (Es-2) | Potency (HeLa) | Potency (Hek293T) | Potency (JEG-3) | Potency (OV90) | Potency (PA-1) | Potency (SKOV3) | Potency (Tov-21-G) | Potency (Tov112D)

CC(=O)O[C@H]1C[C@@H](O)C(C)(C)C2C[C@@H](OC(C)=O)[C@@]3(C)C4=CCC(C(CO)CC(O)C5OC5(C)C)[C@]4(C)CCC3[C@]21C (stereo partly drawn)
inactive: Potency (C33A) | Potency (CAOV3) | outcome (CASKI) | Potency (Es-2) | Potency (HeLa) | Potency (Hek293T) | Potency (JEG-3) | Potency (OV90) | Potency (PA-1) | Potency (SKOV3) | Potency (Tov-21-G) | Potency (Tov112D)

CC(=O)O[C@@H]1C=C2[C@H](CC[C@@]3(C)[C@@]2(O)CC[C@H]2Cc4c([nH]c5ccccc45)[C@@]23C)O[C@@H]1C(C)(C)O
inactive: Potency (C33A) | Potency (CAOV3) | outcome (CASKI) | Potency (Es-2) | Potency (HeLa) | Potency (Hek293T) | Potency (JEG-3) | Potency (OV90) | Potency (PA-1) | Potency (SKOV3) | Potency (Tov-21-G) | Potency (Tov112D)

C=CC(C)(O)CC/C=C(\C)COC1O[C@H](CO)[C@@H](O)[C@H](O)[C@H]1O (stereo partly drawn)
inactive: Potency (C33A) | Potency (CAOV3) | outcome (CASKI) | Potency (Es-2) | Potency (HeLa) | Potency (Hek293T) | Potency (JEG-3) | Potency (OV90) | Potency (PA-1) | Potency (SKOV3) | Potency (Tov-21-G) | Potency (Tov112D)

CCc1cc(CC[C@]2(C3CCCC3)CC(O)=C(Cc3nc4nc(C)cc(C)n4n3)C(=O)O2)cc(CC)n1
inactive: Potency (C33A) | Potency (CAOV3) | outcome (CASKI) | Potency (Es-2) | Potency (HeLa) | Potency (Hek293T) | Potency (JEG-3) | Potency (OV90) | Potency (PA-1) | Potency (SKOV3) | Potency (Tov-21-G) | Potency (Tov112D)

C[C@@H]1O[C@@H](OC2C(CO)OC(OCC3OC(OC(=O)[C@]45CCC(C)(C)CC4C4=CCC6[C@@]7(C)CC[C@@H](O)[C@](C)(C(=O)O)C7CC[C@@]6(C)[C@]4(C)CC5)C(O)C(O)C3O)C(O)C2O)[C@H](O)[C@H](O)[C@H]1O (stereo partly drawn)
inactive: activity change, negative = cytotoxicity (C33A) 1.71% [at 11.6 µM] | activity change, negative = cytotoxicity (CAOV3) 16.7% [at 11.6 µM] | activity change, negative = cytotoxicity (CASKI) -0.233% [at 11.6 µM] | activity change, negative = cytotoxicity (Es-2) -9.93% [at 11.6 µM] | activity change, negative = cytotoxicity (HeLa) 4.67% [at 11.6 µM] | activity change, negative = cytotoxicity (Hek293T) 5.6% [at 11.6 µM] | activity change, negative = cytotoxicity (JEG-3) 7.96% [at 11.6 µM] | activity change, negative = cytotoxicity (OV90) 8.36% [at 11.6 µM] | activity change, negative = cytotoxicity (PA-1) 29.2% [at 11.6 µM] | activity change, negative = cytotoxicity (SKOV3) 5.25% [at 11.6 µM] | activity change, negative = cytotoxicity (Tov-21-G) 6.16% [at 11.6 µM] | activity change, negative = cytotoxicity (Tov112D) 2.63% [at 11.6 µM]

CNc1nc(Nc2cn(C(C)(C)C#N)nc2C)ncc1C(F)(F)F
inactive: Potency (C33A) | Potency (CAOV3) | outcome (CASKI) | Potency (Es-2) | Potency (HeLa) | Potency (Hek293T) | Potency (JEG-3) | Potency (OV90) | Potency (PA-1) | Potency (SKOV3) | Potency (Tov-21-G) | Potency (Tov112D)

CC(C)(OC1OC(CO)C(O)C(O)C1O)C1CCC(O)(CO)C2CC(=O)C(C)(O)C2C1 (stereo not drawn)
inactive: Potency (C33A) | Potency (CAOV3) | outcome (CASKI) | Potency (Es-2) | Potency (HeLa) | Potency (Hek293T) | Potency (JEG-3) | Potency (OV90) | Potency (PA-1) | Potency (SKOV3) | Potency (Tov-21-G) | Potency (Tov112D)

CC(=O)[C@@H]1C[C@H](C(C)(C)O[C@@H]2O[C@H](CO)[C@@H](O)[C@H](O)[C@H]2O)CC[C@@]2(CO)OC(=O)C[C@@H]12
inactive: Potency (C33A) | Potency (CAOV3) | outcome (CASKI) | Potency (Es-2) | Potency (HeLa) | Potency (Hek293T) | Potency (JEG-3) | Potency (OV90) | Potency (PA-1) | Potency (SKOV3) | Potency (Tov-21-G) | Potency (Tov112D)

Cc1oc(S(=O)(=O)N2CCCCC2)cc1NC(=O)Nc1ccccc1
inactive: Potency (C33A) | Potency (CAOV3) | outcome (CASKI) | Potency (Es-2) | Potency (HeLa) | Potency (Hek293T) | Potency (JEG-3) | Potency (OV90) | Potency (PA-1) | Potency (SKOV3) | Potency (Tov-21-G) | Potency (Tov112D)

CC1OC(O[C@H]2CC[C@@]3(C)C(CC[C@]4(C)C3CC=C3C5CC(C)(C)CC[C@]5(C(=O)OC5OC(CO)C(OC6OCC(OC7OCC(O)C(O)C7O)C(O)C6O)C(O)C5O)CC[C@]34C)C2(C)C)C(O)C(O)C1OC1OC(CO)C(O)C(OC2OC(CO)C(O)C(O)C2O)C1O (stereo partly drawn)
inactive: activity change, negative = cytotoxicity (C33A) -11.5% [at 6.55 µM] | activity change, negative = cytotoxicity (CAOV3) 2.33% [at 6.55 µM] | activity change, negative = cytotoxicity (CASKI) -4.77% [at 6.55 µM] | activity change, negative = cytotoxicity (Es-2) -1.46% [at 6.55 µM] | activity change, negative = cytotoxicity (HeLa) 1.79% [at 6.55 µM] | activity change, negative = cytotoxicity (Hek293T) -4.99% [at 6.55 µM] | activity change, negative = cytotoxicity (JEG-3) -5.08% [at 6.55 µM] | activity change, negative = cytotoxicity (OV90) -14.5% [at 6.55 µM] | activity change, negative = cytotoxicity (PA-1) -1.37% [at 6.55 µM] | activity change, negative = cytotoxicity (SKOV3) 3.95% [at 6.55 µM] | activity change, negative = cytotoxicity (Tov-21-G) -4.11% [at 6.55 µM] | activity change, negative = cytotoxicity (Tov112D) -3.05% [at 6.55 µM]

O=C(NCCN1CCCC1)c1cc(-c2ccc(CN3CCOCC3)cc2)nc2ccc(F)cc12
inactive: Potency (C33A) | Potency (CAOV3) | outcome (CASKI) | Potency (Es-2) | Potency (HeLa) | Potency (Hek293T) | Potency (JEG-3) | Potency (OV90) | Potency (PA-1) | Potency (SKOV3) | Potency (Tov-21-G) | Potency (Tov112D)
